Bioassay records deposited in PubChem by ICCB-Longwood Screening Facility, Harvard Medical School.
MgrA DNA FP: alters Staphylococcus aureus MgrA binding to DNA | 0.13% of 84,000 active | fluorescence polarization | inhibition, % (no concentration beside the values) | AID 602314; in the data active means inhibition above about 30%, passing the limit was not always enough;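 further: higher means less MgrA bound to DNA so lower polarization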
Hits are given with their value; n = inactive; + = active, no number. This is one part of a sample in which hits are shown more often than they occur.

SMILES | MgrA DNA FP
Cc1ccc(-n2c(C)cc(/C=C(/C#N)c3ccccc3)c2C)cc1 | n
Cc1ccc(-c2nn(-c3ccccc3)cc2/C=C2\SC(=S)N(CCCC(=O)O)C2=O)cc1 | 98.7
CS(=O)(=O)N1CCN(c2ccc(NC(=O)Nc3cccc(Cl)c3)cc2)CC1 | n
Cc1cc(-c2noc(-c3ccccc3C)n2)c2ccccc2n1 | n
Cc1cc(C)c(C#N)c(SC2CCc3ccccc3C2=O)n1 (stereo unspecified) | n
Cc1ccc(C)n1-c1sccc1C(=O)O | 89
N#C/C(=C\c1ccc(/C=C(\C#N)S(=O)(=O)c2ccccc2)cc1)S(=O)(=O)c1ccccc1 | n
COc1ccc(Cn2nnnc2CN(Cc2cccs2)Cc2cc3ccc(OC)cc3[nH]c2=O)cc1 | n
CC(=O)Nc1sccc1C(=O)O | n
Cn1c(C(=O)O)nc2ccccc21 | n
CCOC(=O)Cc1cc(C)[nH]c1C(=O)OCC | n
CN1C(=O)/C(=C\c2ccc(-c3ccccc3C(=O)O)o2)C(=O)N(c2ccccc2)C1=S | 62
COC(=O)c1c(N)n(C)c2nc3ccccc3nc12 | n
CCOc1ccccc1C(=O)N(C)c1ccccc1 | n
FC(F)(F)Oc1ccc(-c2nnc(-c3ccncc3)o2)cc1 | n
c1ccc(CNc2cc(-c3ccccc3)nc3nncn23)cc1 | n
O=C(c1ccc2c(c1)C(=O)N(Cc1ccco1)C2=O)N1CCOCC1 | n
CCN(CC)Cc1cc(C2N(C(C)=O)c3cccc4cccc(c34)N2C(C)=O)ccc1O | n
COc1ccc(NC(=O)n2ccc(C(=O)N3CCOCC3)n2)cc1 | n
N#Cc1cccc(N2C(=O)C=CC2=O)c1 | n
O=C1c2ccccc2C(=O)N1CNc1ccc(Oc2ccccc2)cc1 | n
Cc1ccc2cc(CCNC(=O)c3ccc(Cl)cc3Cl)c(=O)[nH]c2c1 | n
CCN1CC=C2C(C1)C(c1ccc(Cl)s1)C(C#N)=C(N)C2(C#N)C#N (stereo unspecified) | 42
CCOc1ccc(NC(=O)c2ccnc(N3CCC(C(=O)N4CCOCC4)CC3)c2)cc1 | n
CCOC(=O)CCc1n[nH]c(=O)[nH]c1=O | n
SMILES | MgrA DNA FP
O=C(/C=C/c1ccco1)/C=C/c1ccco1 | 97.6
CCOC(=O)c1c(NC(=O)COc2ccc(Cl)cc2)sc(C(=O)Nc2ccc(OC)cc2)c1C | n
O=C(O)C=Cc1ccc(O)c(O)c1 | n
COC(=O)C(NC(=O)Nc1ccccc1)C(C)C (stereo unspecified) | n
Cc1ccc(NC(=S)Nc2ccc3nc(-c4ccco4)c(-c4ccco4)nc3c2)cc1 | 79.8
CC1CCN(Cn2nc(-c3ccccc3)oc2=S)CC1 | n
O=C(/C=C/Nc1ccccc1C(F)(F)F)c1ccco1 | 93
O=C(O)c1ccc(-c2ccccc2)cc1 | n
CC1=C(C)C(=O)N(CCC(=O)O)C1=O | n
COc1ccc(N(C)C(=S)Nc2ccc3nc(-c4ccco4)c(-c4ccco4)nc3c2)cc1 | 59.6
CC1=NN(c2ccc(Cl)c(C(=O)O)c2)C(=O)/C1=C\c1ccc(-c2ccccc2C(=O)O)o1 | n
N#Cc1c(-c2ccccc2)cc(-c2ccco2)c(C#N)c1N | n
CCc1ccc(N2C(=O)/C(=C/c3ccc(OCC(=O)O)c(OC)c3)C(=O)NC2=S)cc1 | n
N#CC1(C#N)[C@H](c2ccoc2)[C@@H](C(=O)Oc2ccccc2)N2c3ccccc3C=C[C@@H]21 | n
CN1C(=O)CN(C2CCCCC2)C(=O)c2ccccc21 | n
CCC(C(=O)NC(C)c1ccc2c(c1)OCO2)c1ccccc1 (stereo unspecified) | n
O=S(=O)(c1ccccc1)c1ccc(N2CCCCC2)cc1 | n
CCOC(=O)C1CCCN(C(=O)c2cccc(Oc3ccccc3)c2)C1 (stereo unspecified) | n
CN1C(=O)/C(=C\C(=O)c2cccs2)c2ccccc21 | n
CN1CCN(CC2CC=CCC2)CC1 (stereo unspecified) | n
O=C1c2ccccc2C(=O)c2c(NC3CCCCC3)ccc(Nc3ccc(Oc4ccccc4)cc3)c21 | n
COC(=O)C(N=Cc1ccccc1)c1ccccc1 (stereo unspecified) | n
O=C(NCCO)c1ccc2nc(-c3ccco3)c(-c3ccco3)nc2c1 | n
O=C1CN(C(=O)CCC(=O)c2cccs2)c2ccccc2N1 | n
Cc1ccc(-c2nn(-c3ccccc3)cc2/C=C2\SC(=S)NC2=O)cc1 | n
SMILES | MgrA DNA FP
Cc1cc(C)c2c(CC(=O)N3CCCc4ccccc43)coc2c1 | n
O=[N+]([O-])c1ccc2oc(C(O)c3ccc(F)cc3)cc2c1 (stereo unspecified) | n
Cc1ccc(C)n1-c1cccc(C(=O)O)c1 | 103
CCOC(=O)C1=C(C)N=c2s/c(=C/c3ccc(OC(=O)c4ccco4)cc3)c(=O)n2C1c1ccccc1 (stereo unspecified) | n
CCCC(=O)Nc1ccc2nc(-c3ccccc3)[nH]c2c1 | n
O=C(NCC(c1cccs1)N1CCOCC1)C(F)(F)F (stereo unspecified) | n
O=C(COc1ccccc1)ON1C(=O)CCC1=O | n
O=C1C=CC(=O)C(c2ccc(C(=O)O)cc2)=C1 | 83
CCN(C(=O)Cn1c(=O)n(CC)c(=O)c2ccccc21)c1ccccc1 | n
CCCc1oc(C(=O)O)cc1CN(CC)CC | n
Cc1nn(C)c(C)c1Cc1ccc(O)cc1 | n
COC(=O)c1cc(OC)c(OC)cc1NC(=O)CN1CCNCC1 | n
CC(NC=O)c1nc2ccccc2n1Cc1ccccc1 (stereo unspecified) | n
CCc1ccc(C2=CC(=O)C=CC2=O)cc1 | n
Nc1ccc(N2CCCC2)cc1 | 57
CCCN1CC=C2C(C1)C(c1ccc(C(=O)OC)cc1)C(C#N)=C(N)C2(C#N)C#N (stereo unspecified) | n
CCc1cc(Br)ccc1OCC(=O)O | n
O=C(Nc1ccccc1Cl)c1ccc2c(c1)C(=O)N(Cc1ccco1)C2=O | n
Nc1ccc(N2CCCCC2)cc1 | n
N#Cc1c(-c2ccco2)cc(-c2ccccc2)[nH]c1=O | n
CN1C(=O)/C(=C/c2ccc(-c3ccc(C(=O)O)cc3)o2)c2ccccc21 | n
C/C(=N\N)c1nnn(-c2nonc2N)c1C | n
O=C(NCCc1ccncc1)NC(=O)c1c(F)cccc1F | n
Brc1cccc(-c2csc(Nc3cccnc3)n2)c1 | n
Cc1ccc2c(c1C)NC(C(=O)O)C1CC=CC21 (stereo unspecified) | 63.7
SMILES | MgrA DNA FP
CCOC(=O)c1ccc(-c2ccc(/C=C3\C(=O)N(c4cccc(Cl)c4)N=C3C)o2)cc1 | n
CCOC(=O)CCc1c(CC(=O)OCC)c[nH]c1/C=N/O | 60.5
C=CCn1c2ccccc2c2nnc(SCc3ccccc3C)nc21 | n
CCOc1ccc(CN2CCN(Cc3ccco3)CC2)cc1 | n
Cc1ccc(/C=C2\SC(=O)NC2=S)o1 | 81
Cc1ccnc(NC(=O)c2ccc3c(c2)C(=O)N(Cc2ccco2)C3=O)c1 | 29.6
N#Cc1c(-c2cccs2)cc(-c2ccccc2)[nH]c1=O | n
CC(=O)NC(=O)c1cc2cc(Br)ccc2oc1=Nc1cccc(C(F)(F)F)c1 | n
N#Cc1c(-c2ccco2)cc(-c2ccco2)[nH]c1=O | 55.9
CCN(CC)CCCC(C)Nc1c2ccc(Cl)cc2nc2ccc(OC)cc12 (stereo unspecified) | 60
O=C(Cc1ccccc1)N1CCCCCC1 | n
CS(=O)(=O)OC12CC3CC(CC(C3)C1)C2 | n
COc1cccc2c1C(=O)c1c(O)c3c(c(O)c1C2=O)C[C@@](O)(C(C)=O)C[C@@H]3OC1CC(N)C(O)C(C)O1 (stereo partly specified) | +
CN(CCC#N)C(=O)c1cc(-c2cccs2)nc2ccccc12 | n
C=C(C)C1Cc2cc(/C=C/C(=O)O)c(O)cc2O1 (stereo unspecified) | 53.8
COc1cccc2c1C(=O)c1c(O)c3c(c(O)c1C2=O)C[C@@](O)(C(=O)CO)C[C@@H]3O[C@H]1C[C@H](N)[C@H](O)[C@H](C)O1 | +
COc1ccc2nc3c(nc2c1)-c1cccc2cccc-3c12 | n
